About 83,000 compounds went through this panel and 20% of them were active in at least one assay; those are over-represented in the sample as a whole.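 Cells were grown in 96-well plates and exposed to the test compound at a single concentration for 48 hours; results are reported as percent growth, with values below 10 considered active.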 Activity calls are given as the source filed them. Where a SMILES comes first, the peptide text is derived from it. Bridges are numbered along the chain shown (N, C = ends). [ ]: non-standard residue; d: D form. The star is where a group is joined. ξ: configuration not given here. ξNMePhe(4-NMe2) = CNC(Cc1ccc(N(C)C)cc1)C(=O)O; Picolinoyl(3-OH) = O=C(c1ncccc1O)*; ξPip(4-oxo) = O=C1CCNC(C(=O)O)C1; Phg = N[CH](C(=O)O)c1ccccc1; Abu = CC[CH](N)C(=O)O
The molecules below were run on SN12C renal (assay: NCI-60 one-dose screen, 48 h (100 = growth as untreated, 0 = no growth, -100 = all killed)). Conditions: 10 µM.
`CC1=CC(=O)c2ccccc2C1=O` was tested, and the growth was 99.3% (inactive).
With `CCOC(=O)C(O)C(O)C(=O)OCC` (centres undefined) the growth was 102% (inactive).
For `Oc1ccc(Cc2ccccc2)c2cccnc12`, the growth was 20.5% (inactive).
`CC1CCCC(CC(N)=O)CC1` (centres undefined) was tested, and the growth was 107% (inactive).
In the case of `COc1cc(C(N)=O)cc(OC)c1OC`, the growth is reported as 96.1% (inactive).
With `Cc1ccc(/C(C#N)=C/c2ccc3c(c2)OCO3)cc1` the growth was 90.6% (inactive).
In the case of `O=C(O)C(Cc1ccccc1)C(=O)O`, the growth is reported as 103% (inactive).
For `O=C1N(C[P+](c2ccccc2)(c2ccccc2)c2ccccc2)CCCN1C[P+](c1ccccc1)(c1ccccc1)c1ccccc1`, the growth was 97.3% (inactive).
In the case of `N/N=C(/Cc1ccccc1)NNC(N)=S`, the growth is reported as 104% (inactive).
With `COc1ccc(C)cc1OC` the growth was 99.3% (inactive).
In the case of `O=[N+]([O-])c1cccc(N=Nc2ccc(O)cc2O)c1`, the growth is reported as 79.6% (inactive).
`CC1=NN(c2ccccc2)C(=O)/C1=C\N1CC(=O)NC1=S` was tested, and the growth was 101% (inactive).
With `CC1(O)CCCCC1O` (centres undefined) the growth was 95.1% (inactive).
In the case of `CC1(C)/C(=C\CO)C2CCC1C2` (centres undefined), the growth is reported as 99.4% (inactive).
`CCCCCCCCCCCCCCCCC1CC(=O)OC1=O` (centres undefined) was tested, and the growth was 101% (inactive).
`S=c1nn[nH]c2ccccc12` was tested, and the growth was 93.4% (inactive).
In the case of `NC(=O)NC(=O)c1ccc(Cl)cc1`, the growth is reported as 104% (inactive).
For `CC1=C(/C=C/C(C)=C/C=C/C(C)=C/CO)C(C)(C)CCC1`, the growth was 104% (inactive).
With `Cn1cnc2nc(Cl)nc(Cl)c21` the growth was 22.4% (inactive).
With `CC1(C)N=C(N)N=C(N)N1c1ccc(Cl)cc1` the growth was 41.4% (inactive).
With `O=C(/C=C\c1ccc(O)cc1)c1ccccc1` the growth was 89% (inactive).
In the case of `CO[C@H]1C[C@@H]2CC[C@@H](C)[C@@](O)(O2)C(=O)C(=O)N2CCCC[C@H]2C(=O)O[C@H]([C@H](C)C[C@@H]2CC[C@@H](O)[C@H](OC)C2)CC(=O)[C@H](C)C=C(C)[C@@H](O)[C@@H](OC)C(=O)[C@H](C)C[C@H](C)/C=C/C=C/C=C1C`, the growth is reported as 74.2% (inactive).
In the case of `C/C(O)=C(\C=N\C(N)=S)C(=O)Nc1ccccc1`, the growth is reported as 94.1% (inactive).
For `CCS(=O)(=O)c1cc(=O)[nH]c(=O)[nH]1`, the growth was 101% (inactive).
With `CCCNC(=O)c1ccc(S(N)(=O)=O)cc1` the growth was 107% (inactive).
With `CC(C)(O)C#CC#CC(C)(C)O` the growth was 109% (inactive).
With `CCC1NC(=O)C(NC(=O)c2ncccc2O)C(C)OC(=O)C(c2ccccc2)NC(=O)C2CC(=O)CCN2C(=O)C(Cc2ccc(N(C)C)cc2)N(C)C(=O)C2CCCN2C1=O` (centres undefined) (tested in a mixture with another compound) ({Picolinoyl(3-OH)}-T[Abu]P[ξNMePhe(4-NMe2)][ξPip(4-oxo)][Phg]; ester 1-C; configuration not given here) the growth was 75% (inactive).
`NNc1ccccc1C(=O)O` was tested, and the growth was 116% (inactive).
`[O-][N+](=Nc1cccc(Cl)c1)c1cccc(Cl)c1` was tested, and the growth was 93% (inactive).
For `O=C(O)C(O)c1ccccc1` (centres undefined), the growth was 106% (inactive).
For `CC(=O)Nc1ccc(NC(C)=O)c2c1C(=O)c1ccccc1C2=O`, the growth was 86.9% (inactive).
For `COc1cc2c3c(n(C)c(=O)c2cc1OC)-c1cc2c(cc1C3=O)OCO2`, the growth was 87% (inactive).
With `CCN(CC)CCCC(C)Nc1ccnc(/C=C/c2ccc(Cl)cc2)c1` (centres undefined) the growth was 61.1% (inactive).
In the case of `O=C1c2ccccc2C(=O)c2c1ccc(C(=O)O)c2[N+](=O)[O-]`, the growth is reported as 101% (inactive).
In the case of `O=[N+]([O-])c1ccccc1N=Nc1ccc(O)cc1O`, the growth is reported as 107% (inactive).
For `O=C1C=C(O)C(=O)C=C1O`, the growth was 107% (inactive).
For `N#CCCN(CCCN1CCOCC1)CN1C(=O)c2ccccc2C1=O`, the growth was 108% (inactive).
`C/C=C/CC(C)C(O)C1C(=O)NC(CC)C(=O)N(C)CC(=O)N(C)C(CC(C)C)C(=O)NC(C(C)C)C(=O)N(C)C(CC(C)C)C(=O)NC(C)C(=O)NC(C)C(=O)N(C)C(CC(C)C)C(=O)N(C)C(CC(C)C)C(=O)N(C)C(C(C)C)C(=O)N1C` (centres undefined) was tested, and the growth was 27.4% (inactive).
For `Cc1cc(=O)cc(C)n1-c1ccccc1`, the growth was 89.3% (inactive).

Reference: PubChem BioAssay (NCI)
